In PubChem BioAssay:
Calls of active or inactive are those of the source.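 How the source made its calls: active means thallium flux through the channel raised or lowered by more than 3 SD from vehicle-only wells, actives on both sides; inactive means the rest.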

Columns and labels:
Experiment in all cases: modulators of BK channel variants, profiling panel, selectivity assay, cell-based, U2OS BacMam, thallium flux, beta subunits (AID 1259406);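 further: initial slope of Thallos dye fluorescence rise after thallium is added; log ratio against the mean of 0.3% DMSO vehicle wells on the same plate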
F380Y = settings: at 30 µM
F380Y/beta1 = settings: at 30 µM
F380Y/beta2Delta = settings: at 30 µM
F380Y/beta4 = settings: at 30 µM
[1] = target: Calcium-activated potassium channel subunit alpha-1 (Homo sapiens) + Leucine-rich repeat-containing protein 26 (Homo sapiens) (UniProt Q12791+Q2I0M4); settings: F380Y/Slo1WT/gamma1, at 30 µM
Sequence of Calcium-activated potassium channel subunit alpha-1 (Homo sapiens) + Leucine-rich repeat-containing protein 26 (Homo sapiens) (Q2I0M4 whole entry, looked up, one chain of several): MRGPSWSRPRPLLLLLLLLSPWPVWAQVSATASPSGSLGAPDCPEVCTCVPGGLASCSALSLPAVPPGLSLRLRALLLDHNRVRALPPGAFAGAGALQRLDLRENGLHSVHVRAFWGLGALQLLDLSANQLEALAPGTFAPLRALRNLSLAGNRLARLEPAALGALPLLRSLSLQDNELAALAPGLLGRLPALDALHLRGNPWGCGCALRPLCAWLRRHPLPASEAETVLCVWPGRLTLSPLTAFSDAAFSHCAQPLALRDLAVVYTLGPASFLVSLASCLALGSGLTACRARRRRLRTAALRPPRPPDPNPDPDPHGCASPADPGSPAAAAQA

R275C = settings: at 30 µM
R275C/beta1 = settings: at 30 µM
R275C/beta2Delta = settings: at 30 µM
R275C/beta4 = settings: at 30 µM
R275C/Slo1WT/beta2 = settings: at 30 µM

Measured: log fold change Tl+ flux

Clc1ccc(-c2cnc(-c3ccc(Cl)cc3)o2)cc1
inactive: F380Y 0.0159 | F380Y/beta1 -0.0226 | F380Y/beta2Delta 0.0345 | F380Y/beta4 -0.00734 | [1] -0.0607 | R275C 0.0428 | R275C/beta1 0.00118 | R275C/beta2Delta 0.0163 | R275C/beta4 0.00237 | R275C/Slo1WT/beta2 -0.017

CC(=O)C1=C(C)Nc2ccccc2S1
inactive: F380Y 0.0144 | F380Y/beta1 -0.00709 | F380Y/beta2Delta -0.0326 | F380Y/beta4 -0.00774 | [1] -0.000563 | R275C 0.0464 | R275C/beta1 -0.0243 | R275C/beta2Delta -0.0168 | R275C/beta4 -0.00794 | R275C/Slo1WT/beta2 0.0465

CC12CC=C(C#N)C1(C)CC=C2C#N (stereo not given)
inactive: F380Y 0.0296 | F380Y/beta1 0.00573 | F380Y/beta2Delta 0.0262 | F380Y/beta4 0.00555 | [1] 0.0366 | R275C -0.017 | R275C/beta1 0.0163 | R275C/beta2Delta -0.011 | R275C/beta4 0.0134 | R275C/Slo1WT/beta2 -0.00417

COC(=O)CC1(C(=O)OC)Oc2ccc(Br)cc2C(=O)N1c1cccc(Cl)c1Cl (stereo not given)
active: F380Y -0.195 | F380Y/beta1 0.188 | F380Y/beta4 -0.677 | [1] -0.246 | R275C -0.108 | R275C/beta4 -0.204
inactive: F380Y/beta2Delta -0.0998 | R275C/beta1 0.102 | R275C/beta2Delta 0.0176 | R275C/Slo1WT/beta2 -0.0135

O=C(CC(=O)NNC(=O)c1ccc(F)cc1)NNC(=O)c1ccc(F)cc1
inactive: F380Y 0.0677 | F380Y/beta1 -0.0109 | F380Y/beta2Delta 0.0456 | F380Y/beta4 -0.0066 | [1] -0.0103 | R275C -0.0271 | R275C/beta1 0.0179 | R275C/beta2Delta 0.0309 | R275C/beta4 -0.00647 | R275C/Slo1WT/beta2 -0.086

CCOC(=O)NN=C(C)C(C)=NNC(=O)OCC
inactive: F380Y -0.0316 | F380Y/beta1 -0.0656 | F380Y/beta2Delta -0.0255 | F380Y/beta4 -0.0305 | [1] -0.00664 | R275C -0.0333 | R275C/beta1 -0.0653 | R275C/beta2Delta -0.00622 | R275C/beta4 -0.0094 | R275C/Slo1WT/beta2 0.0167

CCOC(=O)C1CCCN(C(=O)Nc2c(-c3ccccc3)noc2C)C1 (stereo not given)
inactive: F380Y 0.0297 | F380Y/beta1 -0.0223 | F380Y/beta2Delta -0.00149 | F380Y/beta4 0.0159 | [1] 0.00293 | R275C -0.0483 | R275C/beta1 -0.0144 | R275C/beta2Delta -0.0161 | R275C/beta4 -0.0185 | R275C/Slo1WT/beta2 0.00733

Cc1cc(NC(=O)Nc2nc(-c3ccc(C)c(Cl)c3)c(C)s2)c(C(F)(F)F)o1
inactive: F380Y 0.0531 | F380Y/beta1 0.0378 | F380Y/beta2Delta 0.0304 | F380Y/beta4 -0.0149 | [1] 0.0333 | R275C 0.0173 | R275C/beta1 -0.0274 | R275C/beta2Delta 0.015 | R275C/beta4 0.0593 | R275C/Slo1WT/beta2 0.0144

COc1cc(NC(=S)Nc2cccc(C)n2)c(OC)cc1Cl
inactive: F380Y 0.00134 | F380Y/beta1 -0.00183 | F380Y/beta2Delta 0.043 | F380Y/beta4 0.0519 | [1] -0.00641 | R275C 0.00398 | R275C/beta1 -0.033 | R275C/beta2Delta 0.0321 | R275C/beta4 -0.0698 | R275C/Slo1WT/beta2 -0.00284

O=C(Nc1ccc(Cl)cc1)c1cnccc1C(F)(F)F
inactive: F380Y 0.0622 | F380Y/beta1 0.0187 | F380Y/beta2Delta 0.066 | F380Y/beta4 0.0347 | [1] -0.0423 | R275C 0.0193 | R275C/beta1 0.0288 | R275C/beta2Delta -0.00135 | R275C/beta4 0.0311 | R275C/Slo1WT/beta2 -0.0457

CCCCCCCCCCCCSC(=S)Nc1ccc(Br)c(C)c1
inactive: F380Y -0.0409 | F380Y/beta1 -0.00527 | F380Y/beta2Delta -0.0326 | F380Y/beta4 -0.000986 | [1] -0.031 | R275C 0.0399 | R275C/beta1 0.0206 | R275C/beta2Delta -0.028 | R275C/beta4 0.0416 | R275C/Slo1WT/beta2 0.0211

CCOC(=O)c1cnn(C(=O)c2ccc(-n3c(C)ccc3C)cc2)c1N
inactive: F380Y -0.0269 | F380Y/beta1 -0.0106 | F380Y/beta2Delta -0.0157 | F380Y/beta4 -0.067 | [1] 0.00537 | R275C -0.0135 | R275C/beta1 -0.0219 | R275C/beta2Delta 0.0233 | R275C/beta4 -0.00435 | R275C/Slo1WT/beta2 0.0525

COC(=O)c1cc(-c2nc(-c3ccc(Cl)cc3Cl)cs2)c(SC)s1
inactive: F380Y -0.0122 | F380Y/beta1 -0.00509 | F380Y/beta2Delta 0.0439 | F380Y/beta4 0.00731 | [1] 0.00703 | R275C -0.00909 | R275C/beta1 -0.0387 | R275C/beta2Delta 0.0331 | R275C/beta4 -0.0197 | R275C/Slo1WT/beta2 -0.00912

O=C(O)CSCC(=O)Nc1ccc(-c2nc3ccccc3s2)cc1
inactive: F380Y -0.0115 | F380Y/beta2Delta -0.0257 | F380Y/beta4 -0.0352 | R275C 0.0193 | R275C/beta1 0.0504 | R275C/beta2Delta 0.0724 | R275C/beta4 0.0271 | R275C/Slo1WT/beta2 -0.022
active: F380Y/beta1 0.19 | [1] 0.126

OC(Cc1ccccc1)(c1ccccc1)c1ccccc1N=Cc1ccc2c(c1)OCO2 (stereo not given)
inactive: F380Y 0.00821 | F380Y/beta1 0.0126 | F380Y/beta2Delta -0.0347 | F380Y/beta4 -0.0765 | [1] -0.0874 | R275C -0.0385 | R275C/beta1 -0.0387 | R275C/beta2Delta -0.0661 | R275C/beta4 -0.00775 | R275C/Slo1WT/beta2 -0.0302

O=c1[nH]cnc2scc(-c3cccs3)c12
inactive: F380Y -0.0452 | F380Y/beta1 -0.0118 | F380Y/beta2Delta 0.0191 | F380Y/beta4 0.0165 | [1] -0.0657 | R275C -0.0434 | R275C/beta1 0.00866 | R275C/beta2Delta -0.0381 | R275C/beta4 0.0239 | R275C/Slo1WT/beta2 -0.0542

CCc1cc(C(=O)c2ccc(OC)cc2)c(NC(=O)CN2CCN(C)CC2)s1
inactive: F380Y -0.0314 | F380Y/beta1 -0.0083 | F380Y/beta2Delta -0.00202 | F380Y/beta4 -0.0121 | [1] 0.0213 | R275C -0.0119 | R275C/beta1 -0.00614 | R275C/beta2Delta 0.00802 | R275C/beta4 0.0372 | R275C/Slo1WT/beta2 -0.00941

NC(=O)CN1C(=O)C(=Cc2ccco2)N=C1c1ccccc1
inactive: F380Y -0.0123 | F380Y/beta1 -0.0266 | F380Y/beta2Delta -0.0599 | F380Y/beta4 -0.0551 | [1] -0.015 | R275C -0.000262 | R275C/beta1 0.031 | R275C/beta2Delta -0.0538 | R275C/beta4 0.0139 | R275C/Slo1WT/beta2 -0.0206

COC(=O)c1ccc(C=Cc2cccc(Cl)c2)s1
inactive: F380Y -0.0764 | F380Y/beta1 -0.0156 | F380Y/beta2Delta -0.00709 | R275C/beta2Delta -0.00722 | R275C/beta4 -0.0416
active: F380Y/beta4 -0.264 | [1] -0.421 | R275C -0.198 | R275C/beta1 -0.192 | R275C/Slo1WT/beta2 -0.104

Cc1ccc(I)cc1[N+](=O)[O-]
inactive: F380Y 0.00211 | F380Y/beta1 -0.0212 | F380Y/beta2Delta 0.0224 | F380Y/beta4 -0.0253 | [1] 0.0293 | R275C 0.0178 | R275C/beta1 0.00943 | R275C/beta2Delta -0.016 | R275C/beta4 0.00957 | R275C/Slo1WT/beta2 -0.00671

O=S(=O)(Nc1cc(Cl)c(-n2cccc2)cc1Oc1ccc(Cl)cc1)c1ccc(Cl)cc1
inactive: F380Y 0.0117 | F380Y/beta1 -0.0223 | F380Y/beta2Delta 0.00907 | F380Y/beta4 -0.0612 | [1] -0.0472 | R275C 0.0112 | R275C/beta1 -0.0614 | R275C/beta2Delta -0.0256 | R275C/beta4 0.0232 | R275C/Slo1WT/beta2 -0.0536

COC(OC)c1ccc(C#N)c(SC)n1
inactive: F380Y 0.0176 | F380Y/beta1 -0.0051 | F380Y/beta2Delta 0.00992 | F380Y/beta4 0.0407 | [1] -0.00294 | R275C -0.0258 | R275C/beta1 -0.00195 | R275C/beta2Delta 0.0434 | R275C/beta4 -0.0479 | R275C/Slo1WT/beta2 -0.0163

Fc1cccc(Cl)c1CSc1nccn1-c1cccnc1
inactive: F380Y 0.00886 | F380Y/beta1 0.00855 | F380Y/beta2Delta 0.00345 | F380Y/beta4 0.0175 | [1] 0.00834 | R275C 0.0131 | R275C/beta1 0.0289 | R275C/beta2Delta 0.0125 | R275C/beta4 0.0207 | R275C/Slo1WT/beta2 0.0418

CSc1nc(C)nc(Sc2cccc(C(F)(F)F)c2)c1C#N
inactive: F380Y -0.0573 | F380Y/beta1 0.0287 | F380Y/beta2Delta 0.00499 | F380Y/beta4 0.0691 | [1] 0.0378 | R275C -0.0292 | R275C/beta1 -0.00668 | R275C/beta2Delta -0.023 | R275C/beta4 0.00747 | R275C/Slo1WT/beta2 0.00901

Clc1ccc(Sc2cn[nH]c2-c2ccc3c(c2)OCCO3)cc1
inactive: F380Y -0.025 | F380Y/beta1 -0.0285 | F380Y/beta2Delta -0.0116 | F380Y/beta4 0.0103 | [1] -0.102 | R275C 0.0336 | R275C/beta1 -0.00464 | R275C/beta2Delta -0.0611 | R275C/beta4 -0.0292 | R275C/Slo1WT/beta2 -0.0512

O=[N+]([O-])c1cnc(Sc2nccc(-c3cccnc3)n2)s1
inactive: F380Y -0.00331 | F380Y/beta1 0.0246 | F380Y/beta2Delta -0.0191 | F380Y/beta4 0.00729 | [1] -0.074 | R275C 0.0275 | R275C/beta1 0.026 | R275C/beta2Delta -0.0186 | R275C/beta4 0.0146 | R275C/Slo1WT/beta2 -0.0189
